In PubChem BioAssay (Tox21):
Results filed as inconclusive are left out. Calls of active or inactive are those of the source. Unless noted, the call rests on the fitted dose curve; in most records, active means well fitted curve in the direction sought with a large enough effect in the repeat runs; inconclusive means weak or mixed curves; inactive means no such curve, though single readings can be large; an effect the other way counts as inactive or inconclusive.

Columns and labels:
[1] = qHTS assay to identify small molecule agonists of the RXR signaling pathway - cell viability counter screen (AID 1159529); further: nearly all actives have a fitted effect of over 50% in size; further: potency means the concentration at half of the fitted maximal effect;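 on activity change, negative = cytotoxicity: HEK 293T cells carrying an RXR-alpha UAS beta-lactamase reporter; series mostly up to about 77 µM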
Procedure, shortened: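 Counter screen: CellTiter-Glo luminescence. Cells: RXR-alpha-UAS-bla HEK 293T. Medium: 2% charcoal-stripped FBS. Treatment: 16 h, 37 C. Reagent incubation: 30 min, RT.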

[2] = qHTS assay to identify small molecule antagonists of the retinoid acid receptor (RAR) signaling pathway - cell viability counter screen (AID 1159551); further: nearly all actives have a fitted effect of over 35% in size
Procedure, shortened: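 Luminescent ATP quantitation (CellTiter-Glo) gave cell viability in C3RL4 cells exposed to test chemicals for 6 h at 37 C alongside 1 uM final retinol.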

[3] = target: Retinoic acid receptor RXR-alpha (Homo sapiens) (UniProt P19793); test: qHTS assay to identify small molecule agonists of the RXR signaling pathway (AID 1159527; calls by dose curve; further: nearly all actives have a fitted effect of over 35% in size)
Procedure, shortened: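 Compounds in DMSO were added to RXR-alpha-UAS-bla HEK 293T cells kept in 2% charcoal-stripped serum, and incubated 16 hr at 37 C with 5% CO2. Reporter signal came from a 2 hr B/G FRET substrate step.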

[4] = qHTS assay to identify small molecule antagonists of the retinoic acid receptor (RAR) signaling pathway (AID 1159552; further: nearly all actives have a fitted effect of over 50% in size; further: potency means the concentration at half of the fitted maximal effect)
Procedure, shortened: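 Antagonism of retinol-induced RARE reporter activity was measured in C3RL4 cells. Exposure to compounds and 1 uM final retinol lasted 6 hr at 37 C, with luminescence as endpoint.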

[5] = qHTS assay to identify small molecule agonists of the retinoic acid receptor (RAR) signaling pathway (AID 1159553); further: potency means the concentration at half of the fitted maximal effect
Procedure, shortened: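 Luminescence from a RARE-driven luciferase reporter in C3RL4 cells served as the read-out, measured after 30 min with detection reagent at room temperature. Compounds in DMSO were applied for 6 hr at 37 C following overnight seeding.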

[6] = qHTS assay to identify small molecule antagonists of the estrogen related receptor (ERR) signaling pathway - cell viability counter screen (AID 1224818);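 further: series mostly up to about 46 µM; viability measured after 17.5 h of compound exposure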
Procedure, shortened: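 Multiplexed counter screen to separate cytotoxic compounds from true ERR modulators. ERR cells received DMSO-dissolved compounds after a 6 h pre-incubation, were exposed 17.5 h at 37 C, then assayed with CellTiter-Fluor fluorescence.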

[7] = qHTS assay to identify small molecule antagonists of the estrogen related receptor (ERR) signaling pathway (AID 1224819;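 further: luminescence from an ERR-driven luciferase reporter measured with One-Glo reagent; series mostly up to about 46 µM; nearly all actives have a fitted effect of over 50% in size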)
Procedure, shortened: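 Seed ERR cells 2,000/well; rest 6 h at 37 C/5% CO2; pin compounds in DMSO; incubate 18 h at 37 C; add One-Glo; wait 30 min at room temperature; measure luminescence.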

[8] = qHTS assay to identify small molecule agonists of the estrogen related receptor (ERR) signaling pathway (AID 1224820)
Procedure, shortened: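 Quantitative HTS of the LOPAC library used NTP ERR reporter cells treated 18 h at 37 C. Signal is luminescence after One-Glo addition and a 30 min room-temperature incubation.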

[9] = qHTS assay to identify small molecule agonists of the estrogen related receptor signaling pathway with the pleiotropic PPARgamma coactivator (PGC) (AID 1224823)
Procedure, shortened: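 Cell-based luciferase assay in the NTP-supplied PGC/ERR line, 2,000 cells/well; 18 h compound exposure at 37 C, luminescence after One-Glo.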

[10] = test system: estrogen-related receptor alpha (ERRalpha) with PGC-1alpha coactivator, human; test: qHTS assay to identify small molecule antagonists of the estrogen related receptor signaling pathway with the pleiotropic PPARgamma coactivator (PGC) (AID 1224821; calls by dose curve;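 further: series mostly up to about 46 µM; lower luminescence signal means antagonism of PGC/ERR signalling; nearly all actives have a fitted effect of over 50% in size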)
Procedure, shortened: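 Quantitative HTS for antagonism: PGC/ERR cells received compounds after 6 h attachment and were incubated 18 h at 37 C, with luminescence (One-Glo) as the endpoint.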
On the % scale 0 is the no-effect control and ±100 the full control effect.

Retinoic acid receptor RXR-alpha (Homo sapiens), sequence (P19793 whole entry, looked up): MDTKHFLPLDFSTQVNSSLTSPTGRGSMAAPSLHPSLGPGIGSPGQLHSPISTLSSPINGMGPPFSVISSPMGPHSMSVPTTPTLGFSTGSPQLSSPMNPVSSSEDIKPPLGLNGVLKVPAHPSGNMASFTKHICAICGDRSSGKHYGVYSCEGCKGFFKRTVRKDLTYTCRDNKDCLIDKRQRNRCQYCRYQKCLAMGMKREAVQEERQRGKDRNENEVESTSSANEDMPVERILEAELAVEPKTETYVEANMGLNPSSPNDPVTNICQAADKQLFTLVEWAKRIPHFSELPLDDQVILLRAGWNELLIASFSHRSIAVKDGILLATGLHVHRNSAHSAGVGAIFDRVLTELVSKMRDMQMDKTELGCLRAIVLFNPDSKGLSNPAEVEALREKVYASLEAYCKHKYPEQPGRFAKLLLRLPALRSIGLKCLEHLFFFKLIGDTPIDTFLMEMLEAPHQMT

CCCC1CCC(=O)O1 (centres undefined)
inactive: Potency [1] | outcome [2]

CCCCNc1cc(C(=O)O)cc(S(N)(=O)=O)c1Oc1ccccc1
inactive: Potency [3] | outcome [2] | Potency [4] | Potency [5] | outcome [6]

CCOC(=O)C1CC(=O)C(=C(O)C2CC2)C(=O)C1 (centres undefined)
inactive: Potency [1] | outcome [2] | Potency [4] | Potency [5]

CN(C)CC[C@@H](c1ccc(Cl)cc1)c1ccccn1
inactive: Potency [3] | outcome [2] | outcome [6]

O=C1N(c2ccccc2)c2ccccc2C1(Cc1ccncc1)Cc1ccncc1
inactive: Potency [3] | outcome [2] | Potency [5] | outcome [6] | outcome [7] | outcome [8] | outcome [9]

CCCCNC(=S)NCCCC
inactive: Potency [1] | outcome [2] | Potency [4]

CC[C@H]1CC[C@H](NCc2cc3c(cc2OC)[C@H]2C[C@H]2C(=O)N3C)[C@H](c2ccccc2)N1
inactive: Potency [1] | outcome [2]
active: Potency [4] 13.7 µM

CCN(O)CC
inactive: Potency [3] | outcome [2] | Potency [4] | Potency [5]

O=Cc1ccc(O)c(O)c1O
inactive: Potency [1] | outcome [2] | Potency [4]

FC(F)(F)c1ccccc1
inactive: Potency [3] | outcome [2] | Potency [5]

Cn1cnc2c(F)c(Nc3ccc(Br)cc3Cl)c(C(=O)NOCCO)cc21
inactive: Potency [3] | outcome [2] | Potency [4] | Potency [5]

CCN[C@H]1CN(CCCOC)S(=O)(=O)c2sc(S(N)(=O)=O)cc21
inactive: Potency [3] | outcome [2] | Potency [4] | Potency [5]

O=C(O)[C@@H]1CSCN1
inactive: Potency [3] | outcome [2] | Potency [5]

Nc1ccc(Oc2ccc(N)c(N)c2)cc1
active: Potency [5] 1.72 µM
inactive: Potency [1] | outcome [2] | Potency [4]

C1CCOC1
inactive: Potency [3] | outcome [2] | Potency [4] | Potency [5]

C=O
inactive: Potency [3] | outcome [2] | Potency [5]

Cc1cc2nc(N)sc2cc1C
active: Potency [5] 1.38 µM
inactive: Potency [3] | outcome [2]

NS(=O)(=O)c1cc(-c2nn[nH]n2)c(NCc2cccs2)cc1Cl
inactive: Potency [3] | outcome [2] | Potency [5]

CC(C)=CCC[C@](C)(O)[C@@H]1CC=C(C)CC1
inactive: Potency [3] | Potency [5]

O=C(O)C(=O)Cc1c[nH]c2ccccc12
active: Potency [5] 34.4 µM
inactive: Potency [1] | outcome [2] | Potency [4]

O=C(O)c1ccccc1Nc1cc(Cl)ccc1C(=O)O
inactive: activity change, negative = cytotoxicity [1] -23.8% [at 15.8 µM] | activity change, negative = cytotoxicity [2] -3.95% [at 19 µM] | activity, negative = inhibition [4] -145% [at 19 µM]

CCCCCCCOC(=O)CCC
inactive: Potency [3] | outcome [2] | Potency [5]

CC(=O)N(CC(O)CN(C(C)=O)c1c(I)c(C(=O)NCC(O)CO)c(I)c(C(=O)NCC(O)CO)c1I)c1c(I)c(C(=O)NCC(O)CO)c(I)c(C(=O)NCC(O)CO)c1I (centres undefined)
inactive: Potency [3] | outcome [2] | Potency [4] | Potency [5]

O=C1CCCCCCCCCCC(=O)OCCO1
inactive: Potency [3] | outcome [2] | Potency [5]

O=C(CC(=O)C(F)(F)F)c1ccccc1
active: Potency [5] 22 µM
inactive: Potency [1] | outcome [2] | Potency [4]

Clc1cccc(-c2cc(Cl)cc(Cl)c2)c1
inactive: Potency [3] | outcome [2] | Potency [4] | Potency [5]

CCN(CC)CCOc1ccc(Cc2ccccc2)cc1
inactive: Potency [1] | outcome [2]

COc1ccc(S(=O)(=O)Nc2nnc(CC(C)C)s2)cc1
inactive: Potency [1] | outcome [2] | Potency [4] | Potency [5]

CN1CCC[C@@H]1Cc1c[nH]c2ccc(CCS(=O)(=O)c3ccccc3)cc12
inactive: Potency [3] | outcome [2] | outcome [6] | outcome [7] | outcome [8]

COc1cc(C)ccc1C(C)C
inactive: Potency [3] | outcome [2] | Potency [4] | Potency [5]

NC/C=C/C(=O)O
inactive: Potency [3] | outcome [2] | Potency [4] | Potency [5] | outcome [6] | outcome [7] | outcome [8] | outcome [10] | outcome [9]

CC1=C2[C@H](/C=C(\C)C(=O)O)CC[C@@H](C)[C@H]2CC1
inactive: outcome [2] | Potency [4]
active: Potency [1] 45.3 µM

CN1CCN(C2=Nc3cc(F)ccc3Cc3ccccc32)CC1
inactive: Potency [3] | outcome [2] | Potency [4] | Potency [5]

Cc1c(-c2ccccc2)oc2c(C(=O)OCCN3CCCCC3)cccc2c1=O
inactive: Potency [1] | outcome [2]

CCCOc1ccc2c(c1)CC[C@@H]1[C@@H]2CC[C@]2(C)C(OC)CC[C@@H]12 (some centres undefined)
inactive: outcome [2] | Potency [4] | Potency [5]

CCN(CCCc1ccccc1)CCCc1ccccc1
inactive: outcome [2] | Potency [4] | Potency [5]

ICCc1ccccc1
inactive: outcome [2]

CCc1cc(Cl)c(OC)c(C(=O)NC[C@@H]2CCCN2CC)c1O
inactive: outcome [2]

C[C@]12C(=O)OC(=O)[C@H]1[C@H]1C=C[C@@H]2C1
inactive: outcome [2] | Potency [4]

C[C@]12CCC(=O)C=C1CC[C@@H]1[C@@H]2CC[C@@]2(C)[C@H]1CC[C@]2(O)C(=O)CO
inactive: Potency [1] | outcome [2] | Potency [4] | Potency [5] | outcome [6] | outcome [7] | outcome [8] | outcome [10] | outcome [9]
